Assay results as given in PubChem BioAssay (NCATS).
“And” between values parts separate entries of the source, which are not always exact repeats. Identical values can stand only once. Inconclusive results are not listed. The source made the active and inactive calls. Unless noted, the call rests on the fitted dose curve; in most records, active means well fitted curve in the direction sought with a large enough effect; inconclusive means small, poorly fitted or top-dose-only effect, or another doubt; inactive means no such curve, though single readings can be large; an effect the other way counts as inactive or inconclusive.

Legend:
[1] = qHTS assay for small molecule disruptors of the mitochondrial membrane potential - 1 hr assay (AID 651754; calls by dose curve; further: nearly all actives have a fitted effect of over 35% in size; further: potency means the concentration at half of the fitted maximal effect)
Summary of the method: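 Loss of mitochondrial potential shifts the cationic dye from red mitochondrial aggregates to green cytoplasmic monomers. Cells (HepG2) are treated with compound for 1 hr before a 30 min dye incubation at 37C.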

[2] = target: Tumor necrosis factor (Homo sapiens) (UniProt P01375); experiment: qHTS assay to identify small molecules that stimulate Tumor Necrosis Factor-alpha (TNF-alpha) secretion (AID 651757; active means well fitted curve in the direction sought with a large enough effect in the signal ratio; the % refers to the signal ratio; further: 0% is about no effect)
Sequence of Tumor necrosis factor (Homo sapiens) (P01375 whole entry, looked up): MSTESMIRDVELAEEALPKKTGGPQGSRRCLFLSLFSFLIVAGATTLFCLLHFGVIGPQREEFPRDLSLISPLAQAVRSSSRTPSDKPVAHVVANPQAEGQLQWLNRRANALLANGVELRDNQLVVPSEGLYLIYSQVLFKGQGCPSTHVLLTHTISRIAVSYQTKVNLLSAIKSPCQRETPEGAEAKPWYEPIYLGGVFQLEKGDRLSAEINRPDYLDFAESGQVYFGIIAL
Summary of the method: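 Human monocytic THP-1 cells are plated, treated with compound and held at 37 C for 17 hrs. Labeled anti-TNF-alpha antibody mixture is then added; after 3 hr at room temperature, TR-FRET signal reports secreted TNF-alpha.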

[3] = qHTS assay to identify small molecules that stimulate interleukin-8 (IL-8) secretion (AID 651758; active means well fitted activation curve with a large enough effect in the signal ratio; the % refers to the signal ratio; further: 0% is about no effect)
Summary of the method: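 Compounds are added to THP-1 cells (2000 per well) and left 16 hrs at 37 C. A labeled anti-IL-8 antibody pair is then added, and IL-8 secretion is measured by time-resolved FRET after 1-3 hrs at room temperature.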

[4] = qHTS assay for environmental chemicals that activate the Aryl hydrocarbon Receptor (AhR) signaling pathway (AID 651777); settings: 1A2-DRE human hepatoma cells, luciferase, 24 h; activation: hits give high values; further: nearly all actives have a fitted effect of over 15% in size; further: potency means the concentration at half of the fitted maximal effect; on activation: % of control where 0% means no effect
Summary of the method: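 Measured luciferase activity, read 30 min after One-Glo addition at room temperature, from human hepatoma cells bearing a dioxin response element–CYP1A2 promoter reporter and exposed to compound for 24 hr at 37 C.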

[5] = target: Peroxisome proliferator-activated receptor alpha (Homo sapiens) (UniProt Q07869); experiment: qHTS assay for small molecule agonists of the peroxisome proliferator-activated receptor alpha (PPARalpha) signaling pathway (AID 651778); settings: PathHunter PPARalpha complementation, chemiluminescence, 6 h; hits give high values; further: % of control where 0% means no effect
Sequence of Peroxisome proliferator-activated receptor alpha (Homo sapiens) (Q07869 whole entry, looked up, the tested form may be a part): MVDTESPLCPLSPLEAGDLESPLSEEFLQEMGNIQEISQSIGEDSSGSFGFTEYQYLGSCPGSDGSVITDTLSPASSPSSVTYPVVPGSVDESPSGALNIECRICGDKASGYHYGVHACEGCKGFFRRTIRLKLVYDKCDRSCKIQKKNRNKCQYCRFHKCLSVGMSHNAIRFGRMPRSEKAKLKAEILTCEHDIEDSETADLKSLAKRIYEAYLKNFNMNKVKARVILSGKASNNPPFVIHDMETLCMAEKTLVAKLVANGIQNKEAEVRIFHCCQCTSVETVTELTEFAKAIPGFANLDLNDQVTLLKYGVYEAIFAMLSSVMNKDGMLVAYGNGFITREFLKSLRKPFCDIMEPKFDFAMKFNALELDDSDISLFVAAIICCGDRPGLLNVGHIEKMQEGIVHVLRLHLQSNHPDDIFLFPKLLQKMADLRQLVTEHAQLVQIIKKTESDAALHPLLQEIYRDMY
Summary of the method: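 Enzyme-fragment complementation assay in which ligand-bound PPARalpha translocates and forms an active enzyme that generates chemiluminescence. Cells were plated overnight, exposed to compound for 6 hr at 37 C, and then given detection reagent for 60 min at room temperature.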

[6] = target: Nuclear receptor ROR-gamma (Homo sapiens) (UniProt P51449); experiment: qHTS assay for small molecule antagonists of the retinoid-related orphan receptor gamma (ROR-gamma) signaling pathway (AID 651802);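 further: CHO cells with doxycycline-induced ROR-gamma expression; series mostly up to about 92 µM; on the % scale 0 is the no-effect control and ±100 the full control effect; nearly all actives have a fitted effect of over 60% in size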
Sequence of Nuclear receptor ROR-gamma (Homo sapiens) (P51449 whole entry, looked up): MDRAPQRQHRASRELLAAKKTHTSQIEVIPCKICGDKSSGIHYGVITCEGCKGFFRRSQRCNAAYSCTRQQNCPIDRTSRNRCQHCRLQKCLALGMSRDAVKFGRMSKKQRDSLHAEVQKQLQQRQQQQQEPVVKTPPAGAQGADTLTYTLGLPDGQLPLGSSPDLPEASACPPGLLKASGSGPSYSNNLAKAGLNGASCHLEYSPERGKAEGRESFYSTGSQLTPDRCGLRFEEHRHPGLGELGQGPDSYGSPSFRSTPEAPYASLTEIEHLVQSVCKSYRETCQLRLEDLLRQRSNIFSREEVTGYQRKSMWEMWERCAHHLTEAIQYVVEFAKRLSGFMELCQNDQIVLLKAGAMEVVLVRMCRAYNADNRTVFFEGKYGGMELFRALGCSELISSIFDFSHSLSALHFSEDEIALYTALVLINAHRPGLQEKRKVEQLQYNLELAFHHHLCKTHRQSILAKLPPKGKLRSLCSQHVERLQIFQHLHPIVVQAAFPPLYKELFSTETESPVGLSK
Summary of the method: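 Steps: cells dispensed; compound or DMSO transferred by pin tool; doxycycline added to induce the ROR response element-driven luciferase; plates held 16hr at 37C; ONE-Glo added and luminescence measured.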

[7] = qHTS assay for small molecule agonists of the antioxidant response element (ARE) signaling pathway measured by Nrf2-dependant transcriptional activity (AID 720636; active means well fitted curve in the direction sought with a large enough effect in the repeat runs; an effect the other way counts as inactive or inconclusive;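 further: HepG2 cells with an ARE-driven luciferase reporter; % of control where 0% means no effect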)
Summary of the method: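 In HepG2 cells engineered with an Nrf2-responsive luciferase gene, ARE induction was quantified as luminescence after 16 hr compound treatment at 37 C.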

[8] = qHTS assay for small molecule antagonists of the retinoid-related orphan receptor gamma (ROR-gamma) signaling pathway - cell viability counter screen (AID 720652; active means well fitted curve in the direction sought with a large enough effect in the repeat runs; an effect the other way counts as inactive or inconclusive;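 further: CHO reporter cells with doxycycline-induced ROR-gamma expression; series mostly up to about 92 µM; compound exposure lasted 16 hr before ATP read; on the % scale 0 is the no-effect control and ±100 the full control effect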)
Summary of the method: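 Steps: seed CHO cells bearing TET-inducible ROR and ROR response element-luciferase; rest 5 hr at 37 C; add compound, then doxycycline; incubate 16 hr; add CellTiter-Glo and read luminescence as ATP-based viability.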

[9] = qHTS assay for small molecule agonists of the antioxidant response element (ARE) signaling pathway measured by Nrf2-dependant transcriptional activity - cell viability counter screen (AID 720653; active means well fitted curve in the direction sought with a large enough effect in the repeat runs; an effect the other way counts as inactive or inconclusive; further: on the % scale 0 is the no-effect control and ±100 the full control effect); settings: ARE-bla HepG2 viability, CellTiter-Glo ATP luminescence, 16 h; hits give low values
Summary of the method: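 ARE-bla HepG2 cells treated with compounds for 16 h at 37C; this counter screen measures viability as intracellular ATP by CellTiter-Glo luminescence after 30 min at room temperature.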

[10] = qHTS assay for small molecule disruptors of the mitochondrial membrane potential - 5 hr assay (AID 651755; calls by dose curve; further: on the % scale 0 is the no-effect control and ±100 the full control effect; nearly all actives have a fitted effect of over 40% in size)
Summary of the method: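 Read-out: ratiometric Mito-MPS fluorescence, green monomer (ex 490/em 535) vs red mitochondrial aggregate (ex 540/em 590). HepG2 cells treated 5 hr at 37C before 30 min dye loading.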

Cc1cccc([N+](=O)[O-])c1C(=O)O
inactive: Potency [1] | Potency [2] | Potency [3] | activation [4] -0.538% | max response [5] 4.5% | Potency [6] | outcome [7] | Potency [8] | max response [9] 0.554%

Nc1nc(CC(=O)O)cs1
inactive: Potency [1] | Potency [2] | activation [4] -0.467% | max response [5] 1.57% | Potency [6] | outcome [7] | Potency [8] | max response [9] 4.24%

C=C(C)C(N)=O
inactive: Potency [1] | Potency [2] | activation [4] -1.72% | max response [5] -6.13% | Potency [6] | outcome [7] | Potency [8] | max response [9] -10.7%

Cc1ccccc1C(=O)O
inactive: Potency [1] | Potency [2] | activation [4] 0.336% | max response [5] -0.184% | Potency [6] | outcome [7] | Potency [8] | max response [9] 0.515%

COc1cccc2sc(N)nc12
inactive: Potency [1] | Potency [2] | max response [5] -2.03% | Potency [6] | outcome [7] | Potency [8] | max response [9] 1.42%

COC(=O)c1ccccc1
inactive: Potency [1] | activation [4] -0.388% | max response [5] -4.31% | Potency [6] | outcome [7] | Potency [8] | max response [9] 3.39%

NC(=S)NNC(N)=S
inactive: Potency [1] | Potency [2] | activation [4] 0.955% and 1.28% | max response [5] 0.409% and -1.13% | Potency [6] | max response [9] 1.26% and -5.12%

Cc1ccc2cccnc2c1
inactive: Potency [1] | Potency [2] | Potency [3] | activation [4] 0.306% | max response [5] -8.31% | outcome [7] | Potency [8] | max response [9] 0.459%

COc1ccc(N)c(OC)c1
active: Potency [1] 37.6 µM
inactive: activation [4] 3.03% | max response [5] 4.7% | Potency [6] | outcome [7] | Potency [8] | max response [9] 4.1%

CCC(=O)/C=C/C1C(C)=CCCC1(C)C (centres undefined)
inactive: Potency [1] | Potency [2] | Potency [3] | activation [4] -0.103% | max response [5] 0.561% | Potency [6] | outcome [7] | Potency [8] | max response [9] 0.358%

ON=C1CCCCC1
inactive: Potency [1] | Potency [3] | activation [4] 0.388% | max response [5] 1.6% | Potency [6] | outcome [7] | Potency [8] | max response [9] 5.44%

Cc1ccco1
inactive: Potency [1] | Potency [2] | activation [4] -0.591% | max response [5] -4.89% | Potency [6] | outcome [7] | Potency [8] | max response [9] -4.14%

Cc1cccc(Br)c1
inactive: Potency [1] | Potency [2] | activation [4] 0.194% | max response [5] -5.52% | Potency [6] | outcome [7] | max response [9] 6.53%

C1COC1
inactive: Potency [1] | Potency [2] | activation [4] -0.727% | max response [5] 0.481% | Potency [6] | max response [9] -0.519%

Cc1cc([N+](=O)[O-])ccc1N
inactive: Potency [1] | Potency [2] | activation [4] 0.911% | max response [5] -7.44% | outcome [7] | Potency [8] | max response [9] -20.9%

O=Cc1ccc(C(=O)O)cc1
inactive: Potency [1] | Potency [2] | activation [4] -0.237% | max response [5] -5.11% | outcome [7] | Potency [8] | max response [9] -13.7%

C=Cc1ccccn1
inactive: Potency [1] | Potency [3] | activation [4] 0.147% | max response [5] 0.108% | outcome [7] | Potency [8] | max response [9] -6.91%

COc1ccccc1[N+](=O)[O-]
inactive: Potency [1] | Potency [2] | activation [4] 0.316% and 0.0004% | max response [5] -1.42% and -1.21% | Potency [6] | outcome [7] | Potency [8] | max response [9] -18.6% and -4.26%

O=Cc1ccc(CO)o1
inactive: Potency [1] | Potency [2] | Potency [3] | activation [4] -1.71% | max response [5] -3.35% | Potency [6] | outcome [7] | max response [9] -0.711%

CCOC(=O)C(C)C(C)=O (centres undefined)
inactive: Potency [1] | Potency [2] | activation [4] 0.277% | max response [5] -3.29% | outcome [7] | Potency [8] | max response [9] -7.43%

NC=O
inactive: Potency [1] | Potency [2] | activation [4] 1.58% | max response [5] -1.01% | Potency [6] | outcome [7] | Potency [8] | max response [9] 6.13%

Cc1cccc(C)c1O
inactive: Potency [1] | Potency [2] | Potency [3] | activation [4] 0.0984% | max response [5] -7.29% | Potency [6] | outcome [7] | Potency [8] | max response [9] 8.44%

O=C(O)CCSSCCC(=O)O
inactive: Potency [1] | Potency [2] | Potency [3] | activation [4] -0.395% | max response [5] -1.98% | Potency [6] | outcome [7] | Potency [8] | max response [9] 0.366%

COc1ccc(N=[N+]([O-])c2ccc(OC)cc2)cc1
inactive: Potency [1] | Potency [10] | max response [5] -3.57% | max response [9] -28.6%
active: Potency [4] 1.12 µM

O=C1OC(=O)c2c(Br)c(Br)c(Br)c(Br)c21
inactive: Potency [1] | Potency [2] | Potency [3] | activation [4] -1.58% and 0.554% | max response [5] 0.713% and 0.326% | outcome [7] | Potency [8] | max response [9] -8.33% and -1.37%
